In the library only some 10% were active in any assay of this set; here they are far more common.
BAZ2B block: blocks human BAZ2B; 360,000 compounds, 4.4% hits; AlphaScreen BAZ2B-H3K14Ac peptide displacement; Q9UIF8; Potency, µM (titrated, usually from 114 µM), actives largely listed as inhibitors; further: nearly all actives have a fitted effect of over 60% in size
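In this displacement format the biotinylated H3(5-23) peptide acetylated at Lys14 serves as ligand at 50 nM, with BAZ2B at 50 nM in PBS pH 7.4 containing 0.01% Tween-20. Donor and acceptor beads are 10 ug/mL final.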
JMJD2A Tudor inh: blocks the human JMJD2A Tudor domain; 390,000 compounds, 4.4% hits; O75164; AlphaScreen JMJD2A-Tudor / H3K4me3 peptide binding; Potency, µM (titrated, usually from 114 µM), hits mostly inhibitors; AID 504339; further: nearly all actives have a fitted effect of over 50% in size
G9a block: inhibitors of human histone lysine methyltransferase G9a | Q96KQ7 | G9a H3K9 monomethylation, AlphaScreen, 2 h | Potency, µM (series often up to 102 µM), most hits filed as inhibitors | 350,000 compounds, 8.8% hits; further: nearly all actives have a fitted effect of over 75% in size
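G9a (20 nM) preincubated 15 min RT with compounds, then 500 nM biotinylated H3K9 peptide and 20 uM SAM added; 2 h RT reaction. Monomethyl-H3K9 product detected by AlphaScreen with anti-H3K9me1 antibody, streptavidin donor and anti-rabbit IgG acceptor beads.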
GLS inhibitor: blocks human kidney-isoform glutaminase activity. 410,000 compounds, 0.21% hits. O94925. GLS enzymatic activity, qHTS titration. Potency, µM (series often up to 45.5 µM), hits mostly inhibitors
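Assay buffer: 45 mM KH2PO4 pH 8.2, 0.02% Tween-20. hKGA acts on L-glutamine (1 mM solution added); product glutamate is reported by an oxidase/peroxidase Amplex Red coupling, with fluorescence taken at baseline and 30 min.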
HP1b chromo inh: inhibitors of HP1-beta chromodomain binding to methylated histone tails. P83916. AlphaScreen HP1-beta / biotin-H3K9me3 peptide binding. Potency, µM (series often up to 114 µM), actives largely listed as inhibitors. 390,000 compounds, 0.56% hits; further: nearly all actives have a fitted effect of over 70% in size
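Compound inhibition of the preformed complex between 50 nM HP1-beta and 50 nM biotinylated H3K9me3 peptide was read by AlphaScreen. Buffer was PBS pH 7.4 with 0.01% Tween-20. Incubations ran 30 min at room temperature, with 10 ug/mL donor/acceptor beads.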
Of the large screens only hits and unclear results are named; the others gave an inactive call. The call rests on the fitted dose curve; in most records, active means well fitted curve in the direction sought with a large enough effect; inconclusive means small, poorly fitted or top-dose-only effect, or another doubt; inactive means no such curve, though single readings can be large; an effect the other way counts as inactive or inconclusive.

CC(=O)C1=C(O)C(=O)N(c2ccc(S(=O)(=O)Nc3nccs3)cc2)C1c1ccc([N+](=O)[O-])cc1 (stereo not given)	BAZ2B block inconclusive, G9a block 79µM
Cc1ccc(NC(=O)c2nc(S(=O)(=O)Cc3ccccc3)ncc2Cl)cc1	BAZ2B block inconclusive, G9a block inconclusive, GLS inhibitor inconclusive
CCOC(=O)c1c(C)[nH]c(C)c1S(=O)(=O)NCC(=O)N1CCN(c2cccc(C)c2)C(C)C1 (stereo not given)	JMJD2A Tudor inh inconclusive
COc1cccc(Cn2cnc3c(NS(=O)(=O)c4cc(Cl)ccc4Cl)c(C)c(C)cc32)c1	G9a block 8.9µM
Cc1nc(=S)c2ccccc2[nH]1	G9a block inconclusive
O=C(NC(NNc1ccc([N+](=O)[O-])cc1)(C(F)(F)F)C(F)(F)F)c1ccccc1Cl	BAZ2B block inconclusive, JMJD2A Tudor inh inconclusive, G9a block inconclusive
CCOc1ccccc1NC(=O)C1CCN(S(=O)(=O)c2c(C)noc2/C=C/c2ccc(C)cc2)CC1	none
CN(c1ccccc1)c1nccc(=O)[nH]1	none (no result: BAZ2B block, G9a block)
COc1ccccc1N1CCN(CCCOc2ccc(F)cc2)CC1	BAZ2B block inconclusive, JMJD2A Tudor inh 2.2µM, G9a block 8.9µM, HP1b chromo inh inconclusive
Cc1ccc(-n2c(SCc3cc(=O)n4ccsc4n3)nnc2-c2cccnc2)c(C)c1	BAZ2B block 56µM, G9a block inconclusive
COc1ccccc1N1CCN(/N=C/c2cccc(OC)c2OC)CC1	BAZ2B block 35µM, JMJD2A Tudor inh inconclusive, G9a block 50µM, HP1b chromo inh inconclusive
CCN(CC)CCN(Cc1cc2cc(C)c(C)cc2[nH]c1=O)C(=S)NCc1ccco1	none (no result: G9a block)
COc1cc(C(=O)NCC(=O)NC(C)c2ccc(-n3ccnc3)cc2)cc(OC)c1OC (stereo not given)	none
Cn1c(/C=N/Nc2nc3ccccc3[nH]2)nc2ccccc21	BAZ2B block 32µM, JMJD2A Tudor inh inconclusive
COc1cc2c(cc1OC)C(=Cc1ccc(N(C)C)cc1)C=C2	JMJD2A Tudor inh 10µM, HP1b chromo inh 10µM (no result: BAZ2B block, G9a block)
CCc1nnc(N/N=C/c2ccccc2Cl)n1N	BAZ2B block inconclusive, JMJD2A Tudor inh 89µM, GLS inhibitor inconclusive
CCN(CC)c1ccc(N=Nc2nn(C)c(C)c2[N+](=O)[O-])cc1	BAZ2B block 10µM, JMJD2A Tudor inh inconclusive, G9a block inconclusive, HP1b chromo inh 14.1µM
Cc1ccc(S(=O)(=O)Nc2cc(C(=O)O)ccc2N2CCCCC2)cc1	none
COc1ccc(-c2c(C)nn(Cc3ccccc3)c2N)cc1	G9a block 45µM
CC(=O)c1ccc(NC(=S)NC(=O)/C=C/c2ccco2)cc1	BAZ2B block inconclusive, JMJD2A Tudor inh inconclusive, G9a block 44.7µM
C[C@H](NC(=O)c1nc[nH]c1C(=O)N1CCN(c2ccccc2)CC1)C(=O)OCc1ccccc1	none (no result: G9a block)
O=c1[nH]cnc2c1sc1nc(-c3ccccc3)c3c(c12)CCCC3	none
CCOc1ccc2ncc3c(-c4cccc(OC)c4)nn(-c4ccccc4)c3c2c1	none (no result: BAZ2B block)
O=c1c2cccnc2n(Cc2ccccc2F)c(=O)n1Cc1ccccc1Cl	none
Nc1ncc(Br)cc1S(=O)(=O)NCCC(=O)N1CCN(c2ccccc2)CC1	none
Cc1ccc(C)c(S(=O)(=O)Nc2ccc(O)c3ccccc23)c1	BAZ2B block 50.1µM, JMJD2A Tudor inh 50.1µM, G9a block 28.2µM, HP1b chromo inh 15.8µM
NC(=O)c1cc2c3ccccc3ccn2c1-c1ccccc1	BAZ2B block 32µM, JMJD2A Tudor inh 32µM, G9a block 35µM, HP1b chromo inh inconclusive
NNc1ccccc1C(F)(F)F	BAZ2B block 50µM, JMJD2A Tudor inh 32µM, G9a block 2.8µM, HP1b chromo inh inconclusive
COc1cccc(/C=N/n2c(COc3ccccc3)n[nH]c2=S)c1OC	JMJD2A Tudor inh 28µM, G9a block 8.9µM
CC(=O)C[C@H](O)CC(=O)[C@H]1OC(=O)CCCCCCCc2ccccc21	none
CC(=O)N(c1ccc(Cl)cc1)C1SC(=O)N(c2ccccc2)C1=O (stereo not given)	none (no result: BAZ2B block, G9a block, GLS inhibitor)
CCCC(=O)Nc1nnc(SCc2cc(=O)c3cc(C)ccc3[nH]2)s1	none
CCOc1ccccc1NC(=S)/C(=C(\[O-])c1ccc2c(c1)OCCO2)[n+]1ccc(CC)cc1	BAZ2B block inconclusive, G9a block 8.9µM, HP1b chromo inh inconclusive
CCN(C(=O)COC(=O)c1ccc(-n2c(C)ccc2C)cc1)c1c(N)n(Cc2ccccc2)c(=O)[nH]c1=O	none (no result: BAZ2B block, G9a block)
CNc1cc([N+](=O)[O-])ccc1N/C=C/C(=O)c1cccs1	BAZ2B block 50.1µM, JMJD2A Tudor inh inconclusive, G9a block inconclusive
Cc1cccc(NC(=O)c2sc(-n3nc(C)c(CCC(C)C)c3C)nc2C)c1	G9a block inconclusive
CC(C)NCCCCOc1ccc(Br)cc1Cl	JMJD2A Tudor inh 32µM (no result: G9a block)
Cc1cc(O)c(CN2CCN(c3ccc(F)cc3)CC2)c2oc(=O)cc(C)c12	none

Bioassay records as filed in PubChem.
